Measurements taken from paper PMC5540273 (PLoS ONE, 2017).

Key:
Details in all cases: concentration: 1 μM, replicates: in singlicate; n = 1
IKK-alpha = system: T1, IKK-alpha
T1 construct: gene CHUK

IKK-beta = system: T2, IKK-beta
T2 construct: gene IKBKB

IKK-epsilon = system: T3, IKK-epsilon
T3 construct: gene IKBKE

INSRR = system: INSRR
INSR = system: INSR
IRAK1 = system: IRAK1
IRAK3 = system: IRAK3
IRAK4 = system: IRAK4
ITK = system: ITK
[1] = system: JAK1(JH1domain-catalytic)
[2] = system: JAK1(JH2domain-pseudokinase)
[3] = system: JAK2(JH1domain-catalytic)
[4] = system: JAK3(JH1domain-catalytic)
JNK1 = system: T4, JNK1
T4 construct: gene MAPK8

JNK2 = system: T5, JNK2
T5 construct: gene MAPK9

JNK3 = system: T6, JNK3
T6 construct: gene MAPK10

KIT-autoinhibited = system: KIT-autoinhibited
KIT = system: KIT
LATS1 = system: LATS1
LATS2 = system: LATS2
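Further: KINOMEscan kinase panel screen.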

| SMILES | %Inh (IKK-alpha) | %Inh (IKK-beta) | %Inh (IKK-epsilon) | %Inh (INSRR) | %Inh (INSR) | %Inh (IRAK1) | %Inh (IRAK3) | %Inh (IRAK4) | %Inh (ITK) | %Inh [1] | %Inh [2] | %Inh [3] | %Inh [4] | %Inh (JNK1) | %Inh (JNK2) | %Inh (JNK3) | %Inh (KIT-autoinhibited) | %Inh (KIT) | %Inh (LATS1) | %Inh (LATS2) |
| --- | --- | --- | --- | --- | --- | --- | --- | --- | --- | --- | --- | --- | --- | --- | --- | --- | --- | --- | --- | --- |
| CN(c1ccc(NC(=O)Nc2cc(C(F)(F)F)ccc2F)cc1)c1ccnc(Nc2ccc(S(N)(=O)=O)cc2)n1 [GW809893] | 82% | 44% | 7% | 13% | 15% | 49% | 51% | 6% | 59% | 95.3% | 16% | 94.7% | 51% | 8% | 51% | 0% | 16% | 99.5% | 0% | 0% |
| Cc1ccc(F)c(C(=O)Nc2cccc(-c3nn4ccccc4c3-c3ccnc(Nc4cccc(F)c4)n3)c2)c1F [GSK361061] | 0% | 0% | 22% | 26% | 25% | 0% | 17% | 3% | 43% | 9% | 0% | 8% | 0% | 29% | 38% | 25% | 2% | 99.4% | 1% | 23% |
| COc1ccc(Nc2nccc(NCCNC(=O)c3cc4ccccc4s3)n2)cc1 [GSK1379896] | 0% | 0% | 0% | 0% | 0% | 0% | 0% | 0% | 8% | 5% | 0% | 23% | 0% | 6% | 27% | 6% | 0% | 5% | 0% | 0% |
| COc1ccc(-c2coc3ccc(-c4nnc(SCc5ccc(OC)c(C(F)(F)F)c5)o4)cc23)cc1 | 25% | 6% | 22% | 0% | 25% | 10% | 4% | 14% | 25% | 0% | 32% | 22% | 0% | 0% | 0% | 0% | 7% | 20% | 25% | 0% |
| COc1cc(Nc2nccc(-c3c(-c4cccc(NC(=O)c5c(F)cccc5F)c4)nn4ccccc34)n2)cc(OC)c1OC [GSK323521] | 0% | 25% | 65% | 13% | 13% | 10% | 22% | 0% | 13% | 5% | 0% | 11% | 0% | 12% | 15% | 3% | 23% | 100% | 0% | 11% |
| Cc1cccc(NC(=O)Nc2ccc(Oc3ncnc4ccn(C)c34)cc2)c1 | 27% | 8% | 0% | 0% | 0% | 0% | 0% | 0% | 0% | 0% | 30% | 0% | 9% | 9% | 0% | 0% | 97% | 100% | 5% | 0% |
| COC(=O)Nc1nc2cc(Oc3ccc(NC(=O)Nc4cc(C(F)(F)F)ccc4F)cn3)ccc2[nH]1.Cl.Cl [GW681170] | 66% | 17% | 0% | 0% | 0% | 49% | 0% | 3% | 0% | 30% | 0% | 30% | 0% | 0% | 62% | 0% | 1% | 100% | 0% | 8% |
| CN(C)S(=O)(=O)c1cc(-c2ccc3nccc(-c4cccc(S(N)(=O)=O)c4)c3c2)cnc1N [GSK1669921] | 0% | 0% | 0% | 24% | 42% | 0% | 29% | 9% | 16% | 12% | 12% | 24% | 0% | 17% | 0% | 0% | 0% | 21% | 0% | 14% |
| Clc1ccc(-c2nn3ncccc3c2-c2ccnc(Nc3ccc4c(c3)OCCO4)n2)cc1 [GW829116] | 0% | 0% | 17% | 0% | 0% | 0% | 0% | 0% | 0% | 0% | 17% | 2% | 0% | 99.2% | 99.9% | 100% | 36% | 99.9% | 0% | 0% |
| COc1ccc(Nc2nccc(N3CCC(NC(=O)Nc4cccc(OC)c4)C3)n2)cc1 (centres unmarked) [GSK1379742] | 24% | 19% | 0% | 0% | 0% | 0% | 15% | 6% | 11% | 12% | 0% | 26% | 0% | 14% | 13% | 0% | 31% | 49% | 0% | 0% |
